Peg3 promoter: Peg3 promoter activity inhibition | HeLa PEG-Prom luciferase reporter, luminescence, overnight | inhibition, % at 20 µM | 1.7% of 360,000 active;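 active = inhibition of at least 50% at 20 µM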
MITF TRPM1 inh: inhibitors of MITF-driven TRPM1 promoter in melanoma cells; AID 488899; 0.83% of 330,000 active; SK-MEL-5 TRPM1 promoter luciferase, 24 h; inhibition, % at 12.5 µM;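 active = mean inhibition across replicates of 60% or more, whatever share of single replicates reaches that level; inconclusive = some that reach 60%, reason not given; inactive = mean inhibition across replicates below 60%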
Shn3 inh set2: reduces Shn3 3'UTR luciferase signal in osteoblasts | Clone20 osteoblast Shn3 3'UTR firefly luciferase, 24 h | inhibition, % at 12.5 µM | 0.52% of 360,000 active | AID 588674;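 active = mean inhibition of at least 75% with every replicate also reaching 75%; inconclusive = mean inhibition at least 75% but some replicate below; inactive = mean inhibition below 75%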;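 also: 0% = median of neutral control wells and 100% = pilot-screen positive control compound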
ABHD5 PLIN5 PPI: inhibitors of human ABHD5-perilipin-5 interaction; Q00G26+Q8WTS1; Split G. princeps luciferase complementation, luminescence, 4 h; inhibition, % at 4 µM; 0.78% of 360,000 active; AID 602281;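 active = inhibition above the mean inhibition across every tested compound plus 3 SD, cut at about 22% in these data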;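 also: 0% = DMSO only wells and the 100% control is not disclosed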
PAX8 reporter: PAX8 transcriptional activity inhibition; inhibition, % at 12.6 µM; RMG-I TPO-luciferase reporter, SteadyGlo, 24 h; 1.2% of 360,000 active;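 active = mean replicate inhibition at least 60% with every replicate also reaching 60%; inconclusive = only one of the two criteria is met; inactive = mean below 60% and not all replicates reaching 60%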;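 also: luciferase light reporting Pax8 driven TPO promoter activity; plate controls were median of neutral control wells for no effect and mitoxantrone controls for full effect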
EWS-Fli block: EWS/Fli transcriptional activity inhibition. A673 NR0B1-luciferase reporter, viability-normalised. inhibition, % at 12.6 µM. 0.67% of 350,000 active;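 active = mean inhibition of at least 50% after viability correction, with every replicate also passing that limit; inconclusive = mean reaches 50% but only one of two replicates passes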;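 also: firefly luciferase signal divided by Alamar Blue viability fluorescence both relative to DMSO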
ABHD5 PLIN5 conf: confirmation of human ABHD5-PLIN5 interaction inhibitors. shares compounds with ABHD5 PLIN5 PPI. biochemical ABHD5-PLIN5 interaction, luminescence. inhibition, % at 4 µM. 67% of 2,200 active. AID 651612; in the data active = inhibition above about 23%;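 also: 0% = DMSO vehicle wells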
HNF4 counter: HNF4 split-luciferase signal hit, counter-screen; shares compounds with ABHD5 PLIN5 PPI; HNF4 dimerization, luminescence, biochemical; inhibition, % at 4 µM; 77% of 2,200 active;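 active = mean inhibition across replicate wells exceeding the computed hit threshold, cut at about 13% in these data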;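 also: light from luciferase halves that rejoin when HNF4 fusion proteins dimerize; 0% = DMSO only wells and the 100% control is not given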
Target sequence (P41235 whole entry, looked up, the tested form may be a part): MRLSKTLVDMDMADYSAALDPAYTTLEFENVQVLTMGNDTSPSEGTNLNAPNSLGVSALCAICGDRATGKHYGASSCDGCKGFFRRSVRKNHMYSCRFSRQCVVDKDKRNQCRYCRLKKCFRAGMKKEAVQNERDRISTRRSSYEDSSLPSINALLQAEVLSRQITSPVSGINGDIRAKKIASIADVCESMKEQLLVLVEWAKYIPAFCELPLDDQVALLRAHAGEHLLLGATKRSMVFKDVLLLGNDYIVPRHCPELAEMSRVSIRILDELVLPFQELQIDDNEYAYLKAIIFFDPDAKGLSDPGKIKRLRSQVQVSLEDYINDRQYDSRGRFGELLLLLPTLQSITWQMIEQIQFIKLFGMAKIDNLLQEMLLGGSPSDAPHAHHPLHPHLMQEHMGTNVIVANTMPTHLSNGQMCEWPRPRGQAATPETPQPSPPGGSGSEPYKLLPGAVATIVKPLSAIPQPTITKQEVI
An asterisk follows results filed as active. This is a sample that favours compounds with a hit; in the whole collection about 3% have one here.

Results for CO[C@@H]1CN(C)C(=O)c2ccc(NC(=O)C3CCCCC3)cc2OC[C@@H](C)N(Cc2cccnc2)C[C@H]1C ?
PAX8 reporter: 3; EWS-Fli block: 6

How did CC1=CC(=O)C(Sc2ccc(C)cc2)=CC1=O do in these assays?
Peg3 promoter: 60*; Shn3 inh set2: 60; ABHD5 PLIN5 PPI: 62*; PAX8 reporter: 32; EWS-Fli block: 21; ABHD5 PLIN5 conf: 60*; HNF4 counter: 97*

How did Cc1ccc(-c2cnc3c(c2)C(=O)N([C@@H](C)CO)C[C@H](C)[C@@H](CN(C)C(=O)Cc2ccccc2)O3)cc1 do in these assays?
EWS-Fli block: 6

What do the screens show for `CC(=O)c1c(NCc2ccccc2)nc(=O)n(-c2ccccc2)c1C`?
Peg3 promoter: -99; MITF TRPM1 inh: -52; Shn3 inh set2: -28; ABHD5 PLIN5 PPI: -7

Results for CO[C@H]1CN(C)C(=O)c2ccc(NS(C)(=O)=O)cc2OC[C@H](C)N(CCC(F)(F)F)C[C@@H]1C ?
PAX8 reporter: -10; EWS-Fli block: -14

What do the screens show for `CN(C)CCCN(C(=O)CCSc1ccccc1)c1nc2cc3c(cc2s1)OCO3`?
Peg3 promoter: 91*; MITF TRPM1 inh: 35; Shn3 inh set2: -21; ABHD5 PLIN5 PPI: 27*; PAX8 reporter: 32; EWS-Fli block: 1; ABHD5 PLIN5 conf: 15; HNF4 counter: 19*

How did Cc1nnc(NC(=O)c2nc(S(=O)(=O)Cc3ccccc3)ncc2Cl)s1 do in these assays?
Peg3 promoter: 110*; MITF TRPM1 inh: 35; Shn3 inh set2: 92*; ABHD5 PLIN5 PPI: 34*; PAX8 reporter: 6; EWS-Fli block: 58*; ABHD5 PLIN5 conf: 71*; HNF4 counter: 51*

Results for O=C(Nc1nccs1)[C@H]1[C@H](CO)[C@H]2Cn3c(cccc3=O)[C@@H]1N2C(=O)C1CCCCC1 ?
EWS-Fli block: -6

Results for Clc1ccc(Nc2nnc(-c3ccc4c(c3)OCO4)o2)cc1 ?
PAX8 reporter: -108; EWS-Fli block: -95

Results for COCC(=O)N1[C@H](CO)[C@@H](c2ccccc2)C12CN(C(=O)NC1CCCC1)C2 ?
EWS-Fli block: 5

Results for O=C1c2ccccc2C(=O)C1c1ccc(Cl)cc1 ?
Peg3 promoter: 9; MITF TRPM1 inh: -9; Shn3 inh set2: 4; ABHD5 PLIN5 PPI: 9; PAX8 reporter: 7; EWS-Fli block: -23

How did O=C(Nc1ccc2nc3n(c(=O)c2c1)CCCCC3)c1c(F)ccc([N+](=O)[O-])c1F do in these assays?
Peg3 promoter: 108*; MITF TRPM1 inh: 97*; Shn3 inh set2: 99*; ABHD5 PLIN5 PPI: 36*; PAX8 reporter: 72*; ABHD5 PLIN5 conf: 61*; HNF4 counter: 56*

How did CCCNC(=O)N(C)C[C@@H]1Oc2ncc(C#Cc3ccncc3)cc2C(=O)N([C@@H](C)CO)C[C@@H]1C do in these assays?
EWS-Fli block: -1

Results for C=CCn1c(SCC(=O)NCCOC)nc2scc(-c3ccco3)c2c1=O ?
Peg3 promoter: 16; MITF TRPM1 inh: 15; Shn3 inh set2: 5; ABHD5 PLIN5 PPI: 32*; ABHD5 PLIN5 conf: 42*; HNF4 counter: 82*

How did COc1ccc(-n2c(CNc3ccc(C)cc3)nnc2SCC(=O)Nc2nc(-c3ccccc3)cs2)cc1 do in these assays?
Peg3 promoter: 36; MITF TRPM1 inh: 4; Shn3 inh set2: 3; ABHD5 PLIN5 PPI: 11

What do the screens show for `CCOC1=CC2=C(C(=O)C(Cl)=CC2=O)[C@@H]2CN(S(=O)(=O)c3ccc(C)cc3)[C@@H](c3ccccc3)[C@H]12`?
Peg3 promoter: 49; Shn3 inh set2: 48; ABHD5 PLIN5 PPI: 53*; PAX8 reporter: 49; EWS-Fli block: 46; ABHD5 PLIN5 conf: 103*; HNF4 counter: 58*

How did N#CC1c2ccccc2C=CN1C(=O)N(c1ccccc1)c1ccccc1 (stereo not given) do in these assays?
Peg3 promoter: 47; MITF TRPM1 inh: 24; Shn3 inh set2: -10; ABHD5 PLIN5 PPI: 36*; PAX8 reporter: 78*; EWS-Fli block: 13; ABHD5 PLIN5 conf: 32*; HNF4 counter: 34*

What do the screens show for `COc1cccc(OCCn2cc(C(=O)c3ccco3)c3ccccc32)c1`?
Peg3 promoter: 17; MITF TRPM1 inh: 1; Shn3 inh set2: 15; ABHD5 PLIN5 PPI: 6

What do the screens show for `Cc1cccc2cc3c(nc12)SC(=NCC1CCCO1)N(Cc1ccco1)C3` (stereo not given)?
Peg3 promoter: 11; MITF TRPM1 inh: 6; Shn3 inh set2: -18; ABHD5 PLIN5 PPI: 26*; ABHD5 PLIN5 conf: 43*; HNF4 counter: 77*

Results for CO[C@@H](CN(C)C(=O)c1ccc2c(c1)OCO2)[C@@H](C)CN([C@H](C)CO)S(=O)(=O)c1ccc(Cl)cc1 ?
EWS-Fli block: 2

How did C[C@H]1CCCCO[C@H](CN(C)C(=O)C2CCCCC2)[C@@H](C)CN([C@@H](C)CO)C(=O)c2cc(NS(=O)(=O)c3cccs3)ccc2O1 do in these assays?
EWS-Fli block: -8

What do the screens show for `Cc1ccc(O)c(C(=O)C=Cc2ccccc2)c1`?
Peg3 promoter: -6; MITF TRPM1 inh: 2; Shn3 inh set2: -13; ABHD5 PLIN5 PPI: 41*; EWS-Fli block: -18; ABHD5 PLIN5 conf: 88*; HNF4 counter: 55*

How did O=C(c1ccccc1)N1CC2(C1)[C@H](c1ccccc1)[C@H](CO)N2C(=O)CC1CC1 do in these assays?
EWS-Fli block: 7

Results for CN1CCN(CC#CCn2c3ccccc3c3ccccc32)CC1 ?
Peg3 promoter: -2; MITF TRPM1 inh: -21; Shn3 inh set2: 1; ABHD5 PLIN5 PPI: 23*; EWS-Fli block: -5; ABHD5 PLIN5 conf: 12; HNF4 counter: 1

How did O=C(/C=C/c1ccc(Cl)c([N+](=O)[O-])c1)Nc1ccc(N2CCCC2)c(Cl)c1 do in these assays?
Peg3 promoter: 10; MITF TRPM1 inh: 3; Shn3 inh set2: 28; ABHD5 PLIN5 PPI: 0; PAX8 reporter: 8; EWS-Fli block: 30

Results for CCOCCc1c(O)nc(SC)[nH]c1=O ?
Peg3 promoter: -4; MITF TRPM1 inh: 11; Shn3 inh set2: 31; ABHD5 PLIN5 PPI: 2; PAX8 reporter: 12; EWS-Fli block: 3

How did COc1ccc(-c2nnn(Cc3ccccc3)n2)cc1OC do in these assays?
Peg3 promoter: -28; MITF TRPM1 inh: -25; Shn3 inh set2: -2; ABHD5 PLIN5 PPI: -2; PAX8 reporter: -31; EWS-Fli block: -26
